High-throughput results as filed in PubChem.
WRN helicase inh: qHTS for Inhibitors of WRN Helicase; 0.46% of 360,000 active; Potency, µM (series often up to 114 µM), for inactives: at the top dose activity change, negative = inhibition, hits mostly inhibitors; WRN helicase unwinding, fluorescent forked duplex, kinetic; note: % is set by controls: 0 for no effect and ±100 for the full control effect; nearly all actives have a fitted effect of over 55% in size
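WRN at 20 nM final preincubated with compound 15 min at room temperature; reaction started with 100 nM fluorophore/quencher forked duplex oligonucleotide and 2 mM ATP final. Unwinding followed kinetically by red fluorescence (ex 525, em 598 nm).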
Pol beta inh: qHTS Assay for Inhibitors of DNA Polymerase Beta. P06746. Pol beta primer extension/strand displacement, fluorescence kinetic. Potency, µM (titrated, usually from 114 µM), for inactives: at the top dose activity change, negative = inhibition, usual class: inhibitors. 1.3% of 340,000 active. AID 485314, 2010; note: % is set by controls: 0 for no effect and ±100 for the full control effect
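Homogeneous kinetic assay of primer extension and strand displacement by 10 nM Pol beta, preincubated 15 min at room temperature with compound before 50 nM substrate (final) was added. Read at 0 and 10 min; four-parameter Hill fit.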
POLK inh: qHTS for Inhibitors of Polymerase Kappa | purified Pol kappa, fluorescent DNA synthesis assay, 10 min | Potency, µM (top dose mostly 107 µM), inactives show at the top dose activity, negative = inhibition, actives largely listed as inhibitors | 0.53% of 400,000 active; note: % is set by controls: 0 for no effect and ±100 for the full control effect
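First, compounds were pin-transferred onto 10 nM Pol kappa. After 15 min at room temperature, substrate was added to 50 nM final. Fluorescence was then measured kinetically at 0 and 10 min.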
POLH inh: qHTS for Inhibitors of Polymerase Eta; DNA polymerase eta (Homo sapiens), Q9Y253; Potency, µM (titrated, usually from 114 µM), inactives show at the top dose activity change, negative = inhibition, hits mostly inhibitors; 1.2% of 390,000 active; AID 588591, 2011; recombinant Pol eta, fluorescent DNA replication assay; note: % is set by controls: 0 for no effect and ±100 for the full control effect
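Pol eta (10 nM) was preincubated with compounds for 15 min at room temperature, after which fluorescent replication substrate (50 nM final) was added to start the reaction. Fluorescence was read kinetically at 0 and 10 min.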
POLI inh: qHTS for Inhibitors of Polymerase Iota; DNA polymerase iota (Homo sapiens), Q9UNA4; Pol iota fluorescent replication assay, 10 min; 1% of 390,000 active; Potency, µM (highest dose often 115 µM), without a hit: at the highest dose activity, negative = inhibition, most hits filed as inhibitors; AID 588590, 2011
Target sequence (Q9UNA4 whole entry, looked up): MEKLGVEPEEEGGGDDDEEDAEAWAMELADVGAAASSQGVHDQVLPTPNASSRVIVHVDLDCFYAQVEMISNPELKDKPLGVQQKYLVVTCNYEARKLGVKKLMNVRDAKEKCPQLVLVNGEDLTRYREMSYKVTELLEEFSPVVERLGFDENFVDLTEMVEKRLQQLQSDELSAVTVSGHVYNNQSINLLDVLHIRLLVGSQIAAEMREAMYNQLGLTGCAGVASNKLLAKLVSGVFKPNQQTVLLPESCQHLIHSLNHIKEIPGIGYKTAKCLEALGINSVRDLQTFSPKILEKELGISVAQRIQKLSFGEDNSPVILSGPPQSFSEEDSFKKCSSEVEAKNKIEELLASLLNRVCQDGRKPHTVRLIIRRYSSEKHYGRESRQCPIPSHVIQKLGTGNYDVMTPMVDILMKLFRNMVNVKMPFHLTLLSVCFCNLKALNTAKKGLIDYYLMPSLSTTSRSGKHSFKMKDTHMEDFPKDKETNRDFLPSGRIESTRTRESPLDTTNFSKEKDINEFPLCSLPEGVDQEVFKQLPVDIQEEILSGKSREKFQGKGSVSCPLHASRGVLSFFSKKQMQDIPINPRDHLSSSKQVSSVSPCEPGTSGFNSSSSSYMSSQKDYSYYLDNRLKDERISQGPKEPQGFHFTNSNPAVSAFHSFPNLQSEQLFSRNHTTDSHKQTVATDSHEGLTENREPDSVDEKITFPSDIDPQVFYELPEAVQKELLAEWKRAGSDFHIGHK
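Fluorescent replication assay read twice, at 0 min and 10 min after adding 50 nM (final) substrate. Enzyme (10 nM) and compounds were first incubated 15 min at room temperature; enzyme-free buffer wells were negative controls.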
FEN1 inhibitor: qHTS Assay for the Inhibitors of Human Flap endonuclease 1 (FEN1); P39748; Recombinant FEN1 flap cleavage, fluorescence, 15 min; Potency, µM (highest dose often 114 µM), without a hit: top-dose activity change, negative = inhibition, actives largely listed as inhibitors; 0.35% of 390,000 active; AID 588795, 2011; note: % is set by controls: 0 for no effect and ±100 for the full control effect; nearly all actives have a fitted effect of over 65% in size
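Compounds are tested as a concentration series against 10 nM FEN1; after a 15 min room-temperature preincubation, 50 nM substrate starts cleavage, with plate reads at 0 and 15 min. Normalized responses are fitted by a Hill equation.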
* hit, by the source's call; [ ] = dose if it differs, or a comment. Hits are enriched below; roughly 2.4% of the tested compounds scored in any of these assays. Calls come from the whole dose curve; as a rule, active = well fitted curve in the direction sought with a large enough effect; inconclusive = small, poorly fitted or top-dose-only effect, or another doubt; inactive = no such curve, though single readings can be large; an effect the other way counts as inactive or inconclusive. Potency is the fitted concentration of half-maximal effect.

For O=C(CSc1nc(NS(=O)(=O)c2ccccc2)cc(=O)[nH]1)Nc1ccc(F)cc1 the results were WRN helicase inh inconclusive, Pol beta inh 25µM*, POLK inh 50µM*, POLH inh inconclusive, POLI inh 18µM* and FEN1 inhibitor inconclusive.
For COc1cccc(C2c3[nH]c4ccccc4c3C[C@H]3C(=O)N(C)CC(=O)N23)c1 (some centres not stated) the results were WRN helicase inh 3%, Pol beta inh 53%, POLK inh 12%, POLH inh 2%, POLI inh 2% and FEN1 inhibitor -11%.
`CC(C)(C)C(=O)OCc1cc(=O)n2nc(C3CC3)sc2n1` gave Pol beta inh 33%, POLK inh 15%, POLH inh -2%, POLI inh 37% and FEN1 inhibitor -8%.
Cc1ccc(NS(=O)(=O)c2ccc(-c3cc(C)no3)cc2)c(Br)c1 was read as Pol beta inh 15%, POLK inh 3%, POLH inh -11%, POLI inh 17% and FEN1 inhibitor -7%.
Cc1c(/C=C2\SC(=Nc3cccc(C(=O)O)c3)NC2=O)c2ccccc2n1C was read as WRN helicase inh -18%[11.6 µM], Pol beta inh inconclusive, POLK inh -37%, POLH inh 79µM*, POLI inh inconclusive and FEN1 inhibitor inconclusive.
CC(=O)NCCNc1ncnc2ccc(-c3ccc4c(c3)OCO4)cc12 was read as POLK inh -1%[60.1 µM].
COc1cc(NC(=O)CCc2nc3cccnc3n2Cc2cccs2)cc(OC)c1OC was read as Pol beta inh 17%, POLK inh -9%, POLH inh -17%, POLI inh 9% and FEN1 inhibitor -21%.
For CCOC(=O)c1ccc(NC(=O)COc2ccc(-n3cnnn3)cc2)cc1 the results were WRN helicase inh -21%, Pol beta inh 32µM*, POLK inh -16%, POLH inh inconclusive, POLI inh inconclusive and FEN1 inhibitor 6%.
For CCC1Oc2ccc(C)cc2N(CC(=O)NCc2ccc(OC)cc2)C1=O (configuration not stated) the results were Pol beta inh 47%, POLK inh -20%, POLH inh -6%, POLI inh inconclusive and FEN1 inhibitor -21%.
`O=C(N/N=C/C=C/c1ccco1)c1ccncc1` gave WRN helicase inh -2%[11.6 µM], Pol beta inh 39%, POLK inh 79µM*, POLH inh -2%, POLI inh 16µM* and FEN1 inhibitor -16%.
Cc1ccc(S(=O)(=O)N2[C@@H](c3ccc(Cl)cc3)C(C(=O)O)=CC[C@H]2c2cccc(Cl)c2)cc1 was read as WRN helicase inh 6%, POLK inh -2%, POLH inh -16%, POLI inh 4% and FEN1 inhibitor -15%.
For O=C(CSc1nnc(-c2ccc(OC(F)F)cc2)o1)NC(=O)NCc1ccco1 the results were WRN helicase inh -11%[11.6 µM], Pol beta inh 45µM*, POLK inh -29%, POLH inh inconclusive, POLI inh 79µM* and FEN1 inhibitor 6%.
CC1=NN(c2cccc(Cl)c2)C(=O)C1 was read as WRN helicase inh -19%[57.1 µM], Pol beta inh 1%, POLK inh -20%, POLH inh -16%, POLI inh 3.5µM* and FEN1 inhibitor 5%.
